SMILES strings stand for the structures. Records with an inconclusive call do not appear. A call without a number means that no potency is given here. Active and inactive are the calls of the source. Calls follow the shape of the full dose curve; tested in HEK293 reporter line.
Potency is read from the fitted curve at half-maximal effect.

One experiment in a line: qHTS for Inhibitors of the Functional Ribonucleoprotein Complex (vRNP) of Lassa (LASV) Arenavirus: LASV Primary Screen - GLuc reporter signal (AID 1347082). Also: nearly all actives have a fitted effect of over 60% in size. Conditions: LASV minigenome vRNP, Gaussia luciferase reporter; series mostly up to 57.5 µM.
Take `COc1cccc(OC)c1`: the Potency result was “inactive”.

Turning to `CC(O)C(C)O` (stereo not given), the Potency entry is “inactive”.

For the compound `O=c1[nH]c(=O)n([C@H]2C[C@@H](O)[C@@H](CO)O2)cc1I`, the Potency result is “inactive”.

As for `COC1=C(C)C(O)=C(C(=O)/C=C/c2ccccc2)C(=O)C1(C)C`, the Potency result is “inactive”.

Take `COc1ccc(C2CC(=O)c3c(O)cc(O)cc3O2)c(CC=C(C)C)c1OC` (stereo not given): the Potency result was “inactive”.

As to `C=C[C@@]1(C)CCC(/C(C)=C/C=C/C(C)(C)O)C[C@@H]1C(=C)C` (stereo not given in full), the Potency result was “inactive”.

With `CC1C(c2ccccc2)OC(=O)N1C` (stereo not given), the Potency entry was “inactive”.

For the compound `CCOC(=O)c1cccc(C(=O)OCC)n1`, the Potency result is “inactive”.

As for `O=C(O)c1ccccc1`, the Potency entry is “inactive”.

`COc1ccc(-c2coc3cc(OC(C)=O)c(OC)cc3c2=O)cc1`: the Potency entry was “inactive”.

As to `CC1=CCC2C(C1)C2(C)C` (stereo not given), the Potency result was “inactive”.

Regarding `O=C(O)CCC[C@H](O)\C=C/C=C/C=C/[C@H](O)C/C=C\CCCCCO`, the activity change, negative = inhibition was 12% [at 0.757 µM] (inactive).

For `Nc1nc(Cl)nc2c1ncn2[C@@H]1O[C@H](CO)[C@@H](O)[C@H]1F`, the Potency entry was “inactive”.

As to `NC1(Cc2ccc(Cl)cc2)CCN(c2ncnc3[nH]ccc23)CC1`, the Potency is 9.68 µM (active).

Take `CCCCc1ccc(O)cc1`: the Potency entry is “inactive”.

Take `O=C1Nc2ccc(Cl)cc2C(C#CC2CC2)(C(F)(F)F)O1` (stereo not given): the Potency result is “inactive”.

Take `OC[C@H]1O[C@@H]2O[C@H]3[C@H](O)[C@@H](O)[C@@H](O[C@H]4[C@H](O)[C@@H](O)[C@@H](O[C@H]5[C@H](O)[C@@H](O)[C@@H](O[C@H]6[C@H](O)[C@@H](O)[C@@H](O[C@H]7[C@H](O)[C@@H](O)[C@@H](O[C@H]8[C@H](O)[C@@H](O)[C@@H](O[C@H]9[C@H](O)[C@@H](O)[C@@H](O[C@H]1[C@H](O)[C@H]2O)O[C@@H]9CO)O[C@@H]8CO)O[C@@H]7CO)O[C@@H]6CO)O[C@@H]5CO)O[C@@H]4CO)O[C@@H]3CO`: the Potency entry was “inactive”.

As to `COC(=O)/C=C/c1ccccc1`, the Potency result is “inactive”.

`C[C@@H]1C(=O)O[C@H]2[C@H]1CC[C@@]1(C)C(=O)C=C[C@@](C)(O)[C@H]21`: the Potency result was “inactive”.

Turning to `CC(C)CCOC(=O)CC(C)C`, the Potency entry was “inactive”.

In the case of `O=P(O)(O)OC[C@H]1O[C@](O)(COP(=O)(O)O)[C@@H](O)[C@@H]1O`, the Potency entry is “inactive”.

Take `COc1cc2c(c(OC)c1OC)-c1c(cc3c(c1OC)OCO3)[C@@H](OC(C)=O)[C@H](C)[C@H](C)C2`: the Potency result is “inactive”.

For the compound `C/C(=C/C=C/[C@@H](C)C(=O)O)[C@H]1CN[C@H](C(=O)O)[C@H]1CC(=O)O`, the Potency entry was “inactive”.

Regarding `COC1=C(OC)[C@]23CCc4ccc(OC)c(OC)c4[C@]2(CCN3C)CC1=O`, the Potency entry was “inactive”.

In the case of `CCC/C=C/C/C=C/C=C/C=N/NN=O`, the Potency result is “inactive”.

As to `CCCCCCOC(=O)CCC`, the Potency result was “inactive”.

Consider `CCNC(=O)CCCC=CC[C@@H]1[C@H](C=CC(O)CCc2ccccc2)[C@@H](O)C[C@@H]1O` (stereo not given in full), for which the Potency result is “inactive”.

As for `CC(C)=CCc1c(-c2ccc(O)cc2O)oc2cc3c(c(O)c2c1=O)C=CC(C)(C)O3`, the Potency entry was “inactive”.

For `CC(C)CCCC(=O)O`, the Potency result is “inactive”.

Turning to `CC(C)=CCC/C(C)=C/CC/C(C)=C/COc1ccc2ccc(=O)oc2c1`, the Potency entry is “inactive”.

Take `CC(C)C1C(=O)O[C@@H]2CCN3CC=C(COC(=O)[C@](C)(O)[C@]1(C)O)[C@H]23` (stereo not given in full): the Potency entry is “inactive”.

On to `C/C=C(/C)C(=O)O[C@H]1[C@@H](O)c2c(ccc3ccc(=O)oc23)OC1(C)C`, for which the Potency entry is “inactive”.

`O=C(O)c1cc(N(Cc2ccccc2O)Cc2ccccc2O)ccc1O`: the Potency entry was “inactive”.

Take `COc1c(Br)cc(Br)cc1C(=O)O`: the Potency result is “inactive”.

`C=C1C(O)C[C@H]2C(=C)CCC3[C@H](OC(=O)[C@]3(O)CO)[C@@H]12` (stereo not given in full): the Potency result was “inactive”.

As for `CN[C@H]1[C@@H](O)[C@@H]2O[C@@H]3O[C@H](C)CC(=O)[C@]3(O)O[C@@H]2[C@@H](NC)[C@H]1O`, the Potency was 5.44 µM (active).

As for `C[C@H]1C[C@H]2[C@@H]3CCC4=CC(=O)C=C[C@]4(C)[C@@H]3C(=O)C[C@]2(C)[C@@]1(O)C(=O)CO`, the Potency result was “inactive”.

In the case of `COc1ccc(C2OCC3(O)C(c4ccc(OC)c(OC)c4)OCC23)cc1OC` (stereo not given), the Potency result is “inactive”.

With `C[C@@H]1O[C@@H](O[C@H]2[C@H](O)[C@@H](O)[C@H](Oc3c(-c4ccc(O)cc4)oc4cc(O)cc(O)c4c3=O)O[C@@H]2CO)[C@H](O)[C@H](O)[C@H]1O`, the Potency entry is “inactive”.

In the case of `O=C1O[C@@H](c2ccc(O)cc2)Cc2cccc(O)c21`, the Potency result is “inactive”.

Another experiment is described as follows: qHTS for Inhibitors of the Functional Ribonucleoprotein Complex (vRNP) of Lassa (LASV) Arenavirus: Viability assay - alamar blue signal for LASV Primary Screen (AID 1347083). Also: nearly all actives have a fitted effect of over 80% in size. The following applies: cell viability, alamar blue fluorescence (LASV minigenome counter-screen); series mostly up to 57.5 µM.
`COc1cccc(OC)c1`: the Potency result is “inactive”.

Take `CC(O)C(C)O` (stereo not given): the Potency result was “inactive”.

Turning to `O=c1[nH]c(=O)n([C@H]2C[C@@H](O)[C@@H](CO)O2)cc1I`, the Potency result is “inactive”.

For the compound `COC1=C(C)C(O)=C(C(=O)/C=C/c2ccccc2)C(=O)C1(C)C`, the Potency result is “inactive”.

In the case of `COc1ccc(C2CC(=O)c3c(O)cc(O)cc3O2)c(CC=C(C)C)c1OC` (stereo not given), the Potency result is “inactive”.

In the case of `C=C[C@@]1(C)CCC(/C(C)=C/C=C/C(C)(C)O)C[C@@H]1C(=C)C` (stereo not given in full), the Potency entry is “inactive”.

On to `CC1C(c2ccccc2)OC(=O)N1C` (stereo not given), for which the Potency entry was “inactive”.

Turning to `CCOC(=O)c1cccc(C(=O)OCC)n1`, the Potency result is “inactive”.

Regarding `O=C(O)c1ccccc1`, the Potency result is “inactive”.

Regarding `COc1ccc(-c2coc3cc(OC(C)=O)c(OC)cc3c2=O)cc1`, the Potency result is “inactive”.

With `CC1=CCC2C(C1)C2(C)C` (stereo not given), the Potency entry was “inactive”.

In the case of `O=C(O)CCC[C@H](O)\C=C/C=C/C=C/[C@H](O)C/C=C\CCCCCO`, the activity change, negative = reduced viability is 2.93% [at 0.757 µM] (inactive).

Turning to `Nc1nc(Cl)nc2c1ncn2[C@@H]1O[C@H](CO)[C@@H](O)[C@H]1F`, the Potency was 2.17 µM (active).

For the compound `NC1(Cc2ccc(Cl)cc2)CCN(c2ncnc3[nH]ccc23)CC1`, the Potency is 2.73 µM (active).

For `CCCCc1ccc(O)cc1`, the Potency entry was “inactive”.

As for `O=C1Nc2ccc(Cl)cc2C(C#CC2CC2)(C(F)(F)F)O1` (stereo not given), the Potency result was “inactive”.

With `OC[C@H]1O[C@@H]2O[C@H]3[C@H](O)[C@@H](O)[C@@H](O[C@H]4[C@H](O)[C@@H](O)[C@@H](O[C@H]5[C@H](O)[C@@H](O)[C@@H](O[C@H]6[C@H](O)[C@@H](O)[C@@H](O[C@H]7[C@H](O)[C@@H](O)[C@@H](O[C@H]8[C@H](O)[C@@H](O)[C@@H](O[C@H]9[C@H](O)[C@@H](O)[C@@H](O[C@H]1[C@H](O)[C@H]2O)O[C@@H]9CO)O[C@@H]8CO)O[C@@H]7CO)O[C@@H]6CO)O[C@@H]5CO)O[C@@H]4CO)O[C@@H]3CO`, the Potency entry was “inactive”.

As to `COC(=O)/C=C/c1ccccc1`, the Potency result is “inactive”.

On to `C[C@@H]1C(=O)O[C@H]2[C@H]1CC[C@@]1(C)C(=O)C=C[C@@](C)(O)[C@H]21`, for which the Potency result is “inactive”.

Consider `CC(C)CCOC(=O)CC(C)C`, for which the Potency result is “inactive”.

For `O=P(O)(O)OC[C@H]1O[C@](O)(COP(=O)(O)O)[C@@H](O)[C@@H]1O`, the Potency entry is “inactive”.

Take `COc1cc2c(c(OC)c1OC)-c1c(cc3c(c1OC)OCO3)[C@@H](OC(C)=O)[C@H](C)[C@H](C)C2`: the Potency result is “inactive”.

For `C/C(=C/C=C/[C@@H](C)C(=O)O)[C@H]1CN[C@H](C(=O)O)[C@H]1CC(=O)O`, the Potency result was “inactive”.

`COC1=C(OC)[C@]23CCc4ccc(OC)c(OC)c4[C@]2(CCN3C)CC1=O`: the Potency entry was “inactive”.

In the case of `CCC/C=C/C/C=C/C=C/C=N/NN=O`, the Potency result is “inactive”.

On to `CCCCCCOC(=O)CCC`, for which the Potency result was “inactive”.

For the compound `CCNC(=O)CCCC=CC[C@@H]1[C@H](C=CC(O)CCc2ccccc2)[C@@H](O)C[C@@H]1O` (stereo not given in full), the Potency entry was “inactive”.

As for `CC(C)=CCc1c(-c2ccc(O)cc2O)oc2cc3c(c(O)c2c1=O)C=CC(C)(C)O3`, the Potency result was “inactive”.

As for `CC(C)CCCC(=O)O`, the Potency result is “inactive”.

Regarding `CC(C)=CCC/C(C)=C/CC/C(C)=C/COc1ccc2ccc(=O)oc2c1`, the Potency entry was “inactive”.

`CC(C)C1C(=O)O[C@@H]2CCN3CC=C(COC(=O)[C@](C)(O)[C@]1(C)O)[C@H]23` (stereo not given in full): the Potency entry was “inactive”.

Regarding `C/C=C(/C)C(=O)O[C@H]1[C@@H](O)c2c(ccc3ccc(=O)oc23)OC1(C)C`, the Potency result was “inactive”.

`O=C(O)c1cc(N(Cc2ccccc2O)Cc2ccccc2O)ccc1O`: the Potency entry is “inactive”.

Turning to `COc1c(Br)cc(Br)cc1C(=O)O`, the Potency result was “inactive”.

For `C=C1C(O)C[C@H]2C(=C)CCC3[C@H](OC(=O)[C@]3(O)CO)[C@@H]12` (stereo not given in full), the Potency entry is “inactive”.

Take `CN[C@H]1[C@@H](O)[C@@H]2O[C@@H]3O[C@H](C)CC(=O)[C@]3(O)O[C@@H]2[C@@H](NC)[C@H]1O`: the Potency was 7.69 µM (active).

As for `C[C@H]1C[C@H]2[C@@H]3CCC4=CC(=O)C=C[C@]4(C)[C@@H]3C(=O)C[C@]2(C)[C@@]1(O)C(=O)CO`, the Potency result is “inactive”.

`COc1ccc(C2OCC3(O)C(c4ccc(OC)c(OC)c4)OCC23)cc1OC` (stereo not given): the Potency entry is “inactive”.

On to `C[C@@H]1O[C@@H](O[C@H]2[C@H](O)[C@@H](O)[C@H](Oc3c(-c4ccc(O)cc4)oc4cc(O)cc(O)c4c3=O)O[C@@H]2CO)[C@H](O)[C@H](O)[C@H]1O`, for which the Potency entry is “inactive”.

As to `O=C1O[C@@H](c2ccc(O)cc2)Cc2cccc(O)c21`, the Potency entry was “inactive”.

The record behind these values is PubChem BioAssay (NCATS).
